# In PubChem BioAssay (Tox21):
# Inconclusive results are not listed. A number with no mark means an inactive call. Active and inactive are the calls of the source. Calls follow the shape of the dose curve; as a rule, active = well fitted inhibition curve with a large enough effect in the repeat runs; inconclusive = weak or mixed curves; inactive = no such curve, though single readings can be large or run the other way.
# Assay: qHTS assay to identify small molecule antagonists of the thyroid receptor (TR) signaling pathway (AID 743065); also: nearly all actives have a fitted effect of over 55% in size
# Details: GH3.TRE-Luc, T3-stimulated luciferase inhibition, 23.5 h; series mostly up to 70.3 µM; activity, negative = inhibition: at the top concentration
# Excerpt: U.S. Tox21 Program National Center for Advancing Translational Sciences [NCATS] NIH Chemical Genomics Center [NCGC] U.S. Environmental Protection Agency [EPA] National Institutes of Environmental Health Sciences [NIEHS] National Toxicology Program [NTP] U.S. Food and Drug Administration [FDA] Tox21 Assay Overview: Thyroid receptor (TR), a nuclear hormone receptor, plays an important role in development, proliferation, differentiation, metabolism, brain function, and cardiovascular system. […] To profile the Tox21 10K compound library in TR signaling, a cell-based GH3-TRE-Luc assay (GH3.TRE-Luc cell line, developed by the laboratory of Dr. Albertinka J. Murk, Wageningen University) was used to measure the inhibition of TR. GH3 (rat pituitary tumor) cells stably expressing a TR activity sensor consisting of two TR response elements and a luciferase reporter gene.
# Tox21 Assay Protocol Summary: GH3.TRE-Luc cells were dispensed at 1500 cells/4 uL/well into 1536-well white solid bottom plates using a Multidrop Combi dispenser (Thermo Fisher Scientific Inc., Waltham, MA). After the assay plates were incubated at 37 C for 4 hours, 23 nL of library compound or DMSO controls was transferred to the assay plates by a pintool station (Kalypsys, San Diego, CA), followed by addition of 1 ul of T3 (1 nM, final concentration in the wells) to stimulate TR transactivation. The assay plates were incubated at 37 C for 23.5 h, and then 1 uL of CellTiter-Fluor reagent (Promega, Madision, WI) of measuring cytotoxicity was added to each well using a Bioraptr Flying Reagent Dispenser (FRD) workstation (Beckman Coulter, Indianapolis, IN, USA). The plates were incubated at 37 C and 5% CO2 for additional 30 min, and fluorescence intensity was measured by a ViewLux plate reader (PerkinElmer, Shelton, CT). For measuring luciferase reporter gene activity, 4 uL of ONE-Glo Luciferase Assay reagent (Promega) was added to each well using a Bioraptr FRD (Beckman Coulter), followed by 30 min incubation at room temperature. The luminescence intensity of plates was recorded by a ViewLux plate reader (PerkinElmer, Shelton, CT).
# % is scaled to controls: 0 for no effect and ±100 for the full control effect; potency is read from the fitted curve at half-maximal effect.
SMILES,"activity, negative = inhibition",Potency
CC1CCc2nccnc21 (stereo not given),0.929%,
CCCCCCCCCCCC(=O)OCC(O)CO (stereo not given),-11.9%,
CC(=O)OCC(=O)[C@@]1(OC(C)=O)[C@@H](C)C[C@H]2[C@@H]3C[C@H](F)C4=CC(=O)C=C[C@]4(C)[C@@]3(F)[C@@H](O)C[C@@]21C,2.32%,
CC(C)CC(O)CC(C)C,13%,
O=C1CC[C@@H](C(=O)O)N1,0.0129%,
CN1CCCN(C(c2ccccc2)c2ccc(Cl)cc2)CC1 (stereo not given),,10.6 µM (active)
O=C(c1ccccc1)C1CCC1,-0.829%,
CNCc1ccc(NC(=O)c2c[nH]c3c2C(=O)CCC3)cc1,-12%,
Cc1cn([C@H]2C[C@H](F)[C@@H](CO)O2)c(=O)[nH]c1=O,7.83%,
SCCc1cnccn1,17.1%,
CC1=C2[C@@H]([C@H](C)CC[C@H]2/C=C(\C)C(=O)O)[C@H](O)C1,-0.722%,
CC(C)(O)CCc1ccccc1,7.88%,
O=[N+]([O-])c1ccc2ncccc2c1,3.1%,
NC(=O)c1ccccc1[N+](=O)[O-],2.05% [at 95 µM],
O=C(O)CCCc1c[nH]c2ccccc12,-4.28%,
C=C(C)c1ccccc1,0%,
O=C1OC[C@H](Cc2cccc(O)c2)[C@H]1Cc1cccc(O)c1,-11% [at 32.5 µM],
CCN(Cc1cccc(S(=O)(=O)O)c1)c1ccc(C(=C2C=CC(=[N+](CC)Cc3cccc(S(=O)(=O)O)c3)C=C2)c2ccccc2S(=O)(=O)[O-])cc1,,15.4 µM (active)
CC(C)COC(=O)COc1cc(Cl)c(Cl)cc1Cl,1.42%,
ClC1=C(Cl)C1(Cl)Cl,1.03% [at 95 µM],

SMILES,"activity, negative = inhibition",Potency
O=S(=O)(O)CO,35%,
O=C1OC(=O)c2c(Br)c(Br)c(Br)c(Br)c21,-4.9%,
CNC1CCCN(c2c(F)cc3c(=O)c(C(=O)O)cn(C4CC4)c3c2OC)C1 (stereo not given),2.28%,
C[C@@H]1C[C@H]2[C@@H]3CCC4=CC(=O)C=C[C@]4(C)[C@@]3(F)[C@@H](O)C[C@]2(C)[C@@]1(O)C(=O)COP(=O)(O)O,,inactive
O=C(C(=O)c1ccco1)c1ccco1,-1.09% [at 95 µM],
CC(=O)NCCO,-0.788%,
CSSc1ccoc1C,8.79%,
O=C(O)CN1C(=O)c2cccc3cccc(c23)C1=O,1.07%,
COc1cc(C(C)=O)ccc1OCCCN1CCC(c2noc3cc(F)ccc23)CC1,,23.7 µM (active)
O[C@@H](CNC[C@H](O)[C@H]1CCc2cc(F)ccc2O1)[C@@H]1CCc2cc(F)ccc2O1,,9.44 µM (active)
O=C(c1ccccc1)c1ccc(O)cc1,-0.177% [at 95 µM],
CCCCCC,4.18%,
COc1cc(S(=O)(=O)Nc2ccccc2)c(OC)cc1N,0.962%,
CCCCCCC(CO)CCCC (stereo not given),6.58%,
COc1ccc(C(=O)NCc2ccc(OCCN(C)C)cc2)cc1OC,24.3%,
CN1C(CSCC(F)(F)F)Nc2cc(Cl)c(S(N)(=O)=O)cc2S1(=O)=O (stereo not given),-11.9%,
CCOCCC(=O)OCC,-12.5% [at 95 µM],
Cc1ccccc1S(N)(=O)=O,-0.157%,
CC(C)(C)C1(CCc2ccc(Cl)cc2)CO1 (stereo not given),0.914%,
CC(=O)C(=O)CC(C)C,11.5%,
